Sa RN4220 lethal: kills Staphylococcus aureus RN4220; S. aureus RN4220 growth, OD600, 16 h; inhibition, % (no concentration beside the values); 0.33% of 330,000 active; AID 1259311; in the data active = inhibition above about 85%;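 note: plate controls were untreated cells for no effect and reference antibiotic for full effect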
Vc quorum ag: inducers of Vibrio cholerae quorum light production without autoinducers. activation, % at 18.7 µM. 0.16% of 350,000 active. V. cholerae BH1578 lux reporter, luminescence, 6 h; in the data active = activation mostly above about 9.7%, no sharp cut-off
ugtP null kill: growth inhibition of S. aureus ugtP deletion strain | S. aureus RN4220 ugtP deletion, OD600 growth, 16 h | growth inhibition, % (test concentration not listed) | 0.54% of 330,000 active; in the data active = growth inhibition above about 68%;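 note: plate controls were untreated wells for no effect and antibiotic for full effect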
Mtb betalactam: beta-lactam sensitization of Mtb H37Rv. M. tuberculosis H37Rv growth with meropenem, percent inhibition. inhibition, % at 25 µM. 0.27% of 330,000 active; call rule not given here;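 note: growth measured after seven days incubation then overnight dye step; 0% = bacteria only wells and 100% = bacteria with antibiotic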
PfHsp40 rescue: rescue of PfHsp40-mediated yeast toxicity. S. cerevisiae expressing PfHsp40, growth rescue, ATP luminescence. growth rescue, % at 12.5 µM. 0.68% of 340,000 active. AID 504582; in the data active = growth rescue above about 28%, passing the limit was not always enough;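 note: yeast W303a lacking pdr1 and pdr3 grown in galactose medium; growth measured after three days at 30 °C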
Starred values were filed as active, the others as inactive; i = inactive; ? = inconclusive; . = not tested or not shown. A selection: hits, their analogues and other compounds. The true share with any hit is near 1.2%.

SMILES	Sa RN4220 lethal	Vc quorum ag	ugtP null kill	Mtb betalactam	PfHsp40 rescue
COc1cc(OC)cc(-c2sc3ccc(OC)cc3c2-c2ccc(O)cc2)c1	99*	i	100*	66	?
CCc1ccc2[nH]c(=O)c(C3C(C#N)=C(N)Oc4c3ccc3cccnc43)cc2c1 (stereo unspecified)	7	i	-1	10	80*
O=C(Oc1ccc(N(C(=O)c2ccncc2)S(=O)(=O)c2ccc(Cl)cc2)cc1)c1ccncc1	1	-1	9	1	422*
Cc1ccc([N+](=O)[O-])cc1-c1[nH]c(-c2ccc(O)c(O)c2)nc1-c1ccccc1	2	25*	-16	-3	1
CSc1ccc(CCNC(=O)c2ccc(CS(=O)Cc3ccc(Cl)cc3)o2)cc1 (stereo unspecified)	-2	-2	53	98	0
O=C(NCc1nc2ccccc2[nH]1)C1=CC(C2CCCCC2)CC(OCc2ccc(CO)cc2)O1 (stereo unspecified)	-3	.	15	.	.
O=C(COc1ccccc1)Nc1ccccc1N1CCCCC1	-3	8	-9	92	8
CCOc1ccccc1C=C1SC(=S)NC1=O	95*	0	97*	.	-1
COC(=O)C1=C(C)N=C2SCCC(=O)N2C1c1cc(Br)ccc1OC (stereo unspecified)	-7	2	-5	1	-1
CC(NNC(=S)N1CCN(c2ccccn2)CC1)c1nccc2ccccc12 (stereo unspecified)	.	i	.	.	149*
O=C(CSc1nc(=O)n(CCN2CCOCC2)c2c1CCCC2)Nc1ccccc1Cl	.	0	.	.	.
COc1ccc(C(=O)NC(=S)NNC(=O)c2ccncc2)cc1Br	34	i	6	95	5
Cc1c(Br)c([N+](=O)[O-])nn1C(C)C(=O)Nc1ccc2c(c1)OCO2 (stereo unspecified)	1	55*	-1	4	1
CCN1C(=O)C2C(c3ccc(-c4ccc(Cl)c(Cl)c4)c(OC)c3)N[C@@](Cc3ccccc3)(C(=O)OC)C2C1=O (stereo partly specified)	-3	.	-1	.	.
O=C(NCCCNc1ccc(C(F)(F)F)cc1[N+](=O)[O-])c1cc(F)c(F)cc1Cl	-8	6	-3	-4	0
CC(O)C1CNCCN1CCc1cc(C(F)(F)F)cc(C(F)(F)F)c1 (stereo unspecified)	4	.	4	.	.
C[C@H](NC(=O)c1ccco1)C(=O)Nc1nc(-c2ccccn2)cs1	2	.	-1	.	-1
COC(=O)[C@]1(Cc2ccccc2)NC(c2ccc(-c3ccc4c(c3)OCO4)cc2)C2C(=O)N(C)C(=O)C21 (stereo partly specified)	4	.	4	.	.
COc1ccccc1Oc1c(C)oc2cc(OC(=O)N(C)C)ccc2c1=O	0	i	6	5	93*
CC(=O)N1CCN(C(=O)CCNS(=O)(=O)c2ccccc2)CC1	3	0	5	-4	0
O=C1CN(CC(=O)N2CCCCC2)c2ccccc2O1	.	i	.	98	125*
CC1COc2ccccc2N1S(=O)(=O)c1ccc(Cl)cc1 (stereo unspecified)	8	0	23	3	32*
Cc1ccc(SCCNS(=O)(=O)c2ccc3c(c2)OCCO3)cc1	4	i	17	2	4
CCOC(=O)c1c(-c2ccccc2)oc2ccc(OCC)cc12	-5	-1	79	78	0
CC(=O)c1ccc(NC(=S)Nc2ccc(Br)c(Cl)c2)cc1	100*	0	100*	94	-1
SMILES	Sa RN4220 lethal	Vc quorum ag	ugtP null kill	Mtb betalactam	PfHsp40 rescue
O=C(N/N=C/c1ccccn1)c1sc2ccccc2c1Cl	.	1	.	85	199*
Cc1[nH]n(-c2ccccc2)c(=O)c1C(=O)c1cccc(F)c1	24	i	-4	11	-1
CC(C)CC(NC(=O)CCCNC(=O)CCC(=O)OC1O[C@H]2OC3(C)CC[C@H]4[C@H](C)CCC(C1C)C24OO3)C(=O)O (stereo partly specified)	.	i	.	-3	196*
O=C(O)CN1CCNCCN(CC(=O)O)CCNCC1	.	i	.	.	107*
O=C(NCCCc1ccccc1)c1c(O)nc2sccn2c1=O	13	i	13	74	178*
CNC(=O)c1[nH]cnc1C(=O)NC(Cc1ccccc1)C(=O)OC(C)(C)C (stereo unspecified)	7	.	8	.	.
CCc1ccc(C(C)=NNC(=O)CNC(=O)/C=C/c2ccco2)cc1	5	.	3	.	.
O=C(OCc1ccccc1F)c1cc2ccccc2cc1O	3	-1	87*	80	-1
